Only some compounds are listed: those with a hit (about 19% of all), similar ones and a draw of the others.
TDP1 cell CPT: DT40-hTDP1 cell growth loss with CPT | chicken DT40 Tdp1-/-;hTDP1 cells + 20 nM CPT, ATP luminescence, 48 h | Potency, µM (highest dose often 46.2 µM), for inactives: at the highest dose activity change, negative = growth inhibition, actives largely listed as inhibitors | 12% of 420,000 active | AID 686979; further: potency means the concentration at half of the fitted maximal effect; nearly all actives have a fitted effect of over 55% in size
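Chicken DT40 Tdp1-/- cells stably complemented with human TDP1 were seeded at 400 cells/well in medium containing 20 nM camptothecin, exposed to pin-transferred compounds, and grown at 37 °C for at least 48 hr. Viability was read as ATP luminescence.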
HT1080 IDH1KD tx: HT-1080 IDH1 knockdown cell toxicity (counter line); HT-1080 IDH1 knockdown viability, ATP luminescence, 48 h; Potency, µM (highest dose often 46.1 µM), without a hit: top-dose activity, negative = toxicity, hits mostly cytotoxic; 2% of 360,000 active; AID 686971;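 further: potency means the concentration at half of the fitted maximal effect; 0% = DMSO wells and -100% = cell-free medium wells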
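HT-1080-IDH1KD cells (IDH1 knocked down), 750/well in RPMI with 5% FBS, treated with compound 48 h at 37 degrees C. Viability by CellTiter-Glo luminescence, normalised to DMSO and no-cell wells; concentration-response curves classed.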
IL1B secr inh: inhibitors of inflammasome signaling (IL-1 beta secretion). THP-1 LPS/ATP IL-1B secretion, AlphaLISA, 16 h; hits give low values. activity change, % at 57.5 µM. 4.7% of 360,000 active; in the data active means activity change below about -50%; inconclusive means mostly about -30% to -49%
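Secreted IL-1B measured by AlphaLISA bead assay after 16 h compound exposure of THP-1 cells; compounds (final up to 57.5 uM) added 1 h before LPS (250 ng/mL) and ATP (1.25 mM) stimulation; lower signal means less secretion.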
DT40 TDP1 no CPT: qHTS for Inhibitors of human tyrosyl-DNA phosphodiesterase 1 (TDP1): qHTS in cells in absence of CPT; DT40 Tdp1-/- hTDP1 cells, no CPT, ATP luminescence, 48 h; Potency, µM (top dose mostly 46.2 µM), for the others: at the top dose activity change, negative = growth inhibition, hits mostly inhibitors; 15% of 420,000 active; AID 686978, 2013; further: potency means the concentration at half of the fitted maximal effect; nearly all actives have a fitted effect of over 55% in size
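A cellular qHTS used chicken DT40 cells lacking endogenous Tdp1 but carrying stably transfected human TDP1. Compounds were applied without camptothecin, and cell growth kinetics were judged by ATP-dependent luminescence after ≥48 hr.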
HT1080NT lethal: kills 2HG-producing HT-1080-NT fibrosarcoma cells | HT-1080-NT fibrosarcoma viability, CellTiter-Glo ATP luminescence, 48 h | Potency, µM (highest dose often 46.1 µM), for inactives: top-dose activity, negative = less viability, usual class: cytotoxic | 1.6% of 360,000 active | AID 686970;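 further: NT is the 2HG producing partner of a matched IDH1 knockdown line; potency means the concentration at half of the fitted maximal effect; 0% = DMSO-treated cells and -100% = media-only wells without cells; nearly all actives have a fitted effect of over 55% in size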
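Compounds were tested in concentration-response format on HT-1080-NT cells for 48 hours at 37 degrees C. Cell viability came from CellTiter-Glo luminescence; curves were classified by r2, response magnitude and activity.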
* = called active by the depositor; ? = inconclusive; nt = no result shown; ! = not confirmed by another sample; [ ] = remark or other dose. Unless noted, the call rests on the fitted dose curve; in most records, active means well fitted curve in the direction sought with a large enough effect; inconclusive means small, poorly fitted or top-dose-only effect, or another doubt; inactive means no such curve, though single readings can be large; an effect the other way counts as inactive or inconclusive. Unless noted, on the % scale 0 is the no-effect control and ±100 the full control effect.

SMILES	TDP1 cell CPT	HT1080 IDH1KD tx	IL1B secr inh	DT40 TDP1 no CPT	HT1080NT lethal
O=C(NCCc1ccccc1)c1ccc(CSc2nc3cccnc3n2Cc2ccc(F)cc2)cc1	?	nt	nt	14.6µM*	nt
Cc1cnc(-n2c(=S)[nH]c3ccccc3c2=O)s1	-5.2%	4.8%	5.9	-21.2%	1.8%
CC(=O)O[C@H]1CC[C@@]2(C)[C@H](C1)C(=O)C[C@H]1[C@@H]3CC[C@@H]4[C@@H](CN5C[C@@H](C)CC[C@H]5[C@@]4(C)O)[C@@H]3C[C@@H]12	-25.7%	0.0%	-6.4	?	14.3%
CC(=O)c1cn(Cc2ccccc2F)c2ccccc12	8.2µM*	-21.4%	-3.7	4.61µM*	-21.6%
CCC(=NCCCN(C)C)c1c(O)n(-c2ccc(OC)cc2)c(=O)[nH]c1=O	-11.1%	2.9%	-5.9	-2.3%	7.0%
CN1CCC2(CC1)C(C#N)=C(N)NC(S)=C2C#N	?	3.5%	14.6	1.8%	-2.0%
Cc1ccc(-n2nc(C)c3c2NC(=O)CSC3c2ccc3c(c2)OCO3)cc1 (centres undefined)	-29.5%	2.3%[9.24 µM]	-4.6	?	-1.1%
N#Cc1nn(-c2c(Cl)cc(C(F)(F)F)cc2Cl)c(N)c1S(=O)C(F)(F)F (centres undefined)	9.62µM*	nt	nt	8.57µM*	nt
Nc1cccc2c(N)cccc12	21.7µM*	nt	nt	24.3µM*	nt
CCc1ccc(-n2nc(C)c3c2NC(=O)CSC3c2ccc(C(=O)OC)cc2)cc1 (centres undefined)	14.6µM*	nt	nt	13µM*	nt
O=P(Oc1ccccc1)(N1CCOCC1)N1CCOCC1	2.8%	13.0%	-1.8	7.2%	14.3%
COc1cccc(Nc2nc(C(N)Cc3ccc(F)cc3)cs2)n1 (centres undefined)	18.4µM*	14.6µM*	-64.4*	8.2µM*	23.1µM*
COC(=O)C1=C(c2ccccc2OCc2ccccc2)C[C@@H]2CC[C@H]1N2C	?	-12.7%	-15.3	23.1µM*	-7.6%
COc1ccc(N2C(=O)/C(=C/c3cccs3)C(=O)NC2=S)cc1	5.17µM*	-0.8%	3.2	3.66µM*	9.9%
CCc1ccc(-n2nc(C)c3c2NC(=O)CSC3c2ccc(OC)cc2OC)cc1 (centres undefined)	18.4µM*	nt	nt	23.1µM*	nt
C=CCN1CC[C@]23CCCC[C@H]2[C@H]1Cc1ccc(O)cc13	1.6%	nt	nt	?	nt
COc1ccc(C2SCC(=O)Nc3c2c(C)nn3-c2ccccc2)cc1 (centres undefined)	-24.1%	0.8%	6.1	?	7.8%
CN1OC[C@@H]2CN[C@H](c3ccccc3Br)C[C@@H]21	-13.4%	8.6%	2.0	-1.9%	19.9%
CN1CCC2=C[C@@H](O)[C@@H]3OC(=O)c4cc5c(cc4C3C21)OCO5 (some centres undefined)	-24.6%[9.04 µM]	nt	nt	-26.1%[9.04 µM]	nt
CCOC(=O)[C@]12Cc3cc(C)ccc3[C@H]1N(Cc1ccccc1)C(=O)c1ccccc12	10µM*	-22.1%	-2.8	14.6µM*	-2.9%
O=C1NC(=O)C2(Cc3c(nc4ccccn4c3=O)N3CCCCCC32)C(=O)N1Cc1ccccc1 (centres undefined)	20.6µM*	-3.2%	1.0	23.1µM*	-3.3%
O=C(O)COc1cc(Cl)c(Cl)cc1Cl	-22.3%	nt	nt	-2.0%	nt
CC(=NNC(=S)N1CC2CCC(CC2)C1)c1nccs1	0.0206µM*	?	-100.2*	0.0259µM*	-28.9%
c1ccc2c(CN3CCCCCCC3)c[nH]c2c1	0.651µM*	?	14.8	1.46µM*	-0.9%
COc1ccc(OCC(=O)N2CCN(Cc3ccc4c(c3)OCO4)CC2)cc1	-27.2%	-2.6%	-10.3	11.9%	-3.9%
SMILES	TDP1 cell CPT	HT1080 IDH1KD tx	IL1B secr inh	DT40 TDP1 no CPT	HT1080NT lethal
CCN(C[C@H]1N[C@@](CC)(C(=O)OC)[C@H]2C(=O)N(Cc3ccccc3)C(=O)[C@@H]12)S(=O)(=O)c1ccc(OC)cc1	23.1µM*	-0.6%	-18.5	?	0.3%
CCOC(=O)[C@]12Cc3cc(C)ccc3[C@H]1N(CCC(=O)OC)C(=O)c1cc(OC)ccc12	10.3µM*	18.4µM*	-124.0*	8.2µM*	23.1µM*
CCN1C(=O)NC(=O)/C(=C/c2cc(C)n(-c3sc(C)c(C)c3C#N)c2C)C1=O	?	-9.7%	-22.4	?	-7.4%
CC(O)(CS(=O)(=O)c1cccc(C(F)(F)F)c1)C(=O)Nc1cccc(C(F)(F)F)c1 (centres undefined)	?	?	-4.6	?	4.7%[9.24 µM]
O=c1cccc2n1CC1CNCC2C1 (centres undefined)	3.9%	7.9%	0.0	0.8%	6.9%
CCNc1nc(NC(C)C)nc(NS(=O)(=O)c2ccc(Cl)cc2)n1	?	-5.7%	-20.9	?	-8.1%
COc1ccc(OC)c(C2=NOC(C(=O)N3CCC4(CC3)OCCO4)C2)c1 (centres undefined)	-5.0%	-5.7%	0.6	-36.8%	11.0%
CCC(=O)OC1(c2cccc(C)c2)CC(C)N(C)CC1C (centres undefined)	-11.4%	6.3%	-10.4	-24.0%	2.0%
O=C(Nc1ccc(C(=O)O)cc1)Oc1ccc(N(CCCl)CCCl)cc1	0.411µM*	-18.1%	1.4	0.731µM*	-3.4%
CCOc1ccc(NCc2cccn2-c2nnc(N3CCC(C(=O)NC(C)c4ccccc4)CC3)s2)cc1 (centres undefined)	20.6µM*	nt	nt	8.2µM*	nt
COC(=O)C(Cc1ccc(N(CCCl)CCCl)cc1)N=Cc1ccccc1O (centres undefined)	0.116µM*	25.9µM*	-96.5*	0.082µM*	?
O=CNc1ccc(OP(=O)(Oc2ccccc2)Oc2ccccc2)cc1	-23.7%	?	-19.6	-26.0%	?
OC(Cc1ccccc1)(c1ccccc1)C1CN2CCC1CC2 (centres undefined)	14.6µM*	?	-14.3	16.4µM*	?
NC(Cc1ccccc1)c1csc(Nc2ccccn2)n1 (centres undefined)	?	?	-18.6	?	?
CCN1C[C@@]2(COC)C3[C@@H](OC)C4[C@@H]1[C@@]3(C1C[C@@]3(O)[C@H](OC(=O)c5ccccc5)C1[C@]4(OC(C)=O)[C@@H](O)[C@@H]3OC)[C@@H](OC)C[C@H]2O (some centres undefined)	-3.6%	nt	nt	15.7%	nt
C=CCn1c(O)c(C(CC)=NC(C)c2ccccc2)c(=O)[nH]c1=O (centres undefined)	?	-4.1%	35.7	?	-1.1%
O=c1oc2ccccc2c(O)c1Cc1c(O)c2ccccc2oc1=O	-4.2%[21.1 µM]	nt	nt	-7.6%[21.1 µM]	nt
COc1ccc2c(c1)CC[C@@H]1[C@@H]2CC[C@]2(C)[C@@H](NCCCCCCN3C(=O)C=CC3=O)CC[C@@H]12	?	nt	nt	22.5µM*	nt
Cc1nn(Cc2ccc(Cl)cc2Cl)c(Cl)c1C(=O)NC1CCCc2ccccc21 (centres undefined)	16.4µM*	0.5%	25.0	11.6µM*	7.7%
O=C(Nc1ccc(F)cc1F)c1cccnc1Oc1cccc(C(F)(F)F)c1	15.8%	11.4%	-3.3	5.5%	-4.3%
Cc1[nH]c2ccccc2c1CN1CCCCC1	1.64µM*	-26.3%	-10.7	3.66µM*	1.1%
